Test results from PubChem BioAssay AID1159580 (chemical genetic matrix, 2015).
“And” between values parts separate entries of the source, which are not always exact repeats. Equal entries are not always repeated. Screen size: about 5,500 compounds; about 2,000 (36%) were called active. Another 18% or so got no clear call; they are omitted. No stated cut-off is given here; in the data, active means normalized growth mostly below about 0.91 (no sharp cut-off); inconclusive means no clear call, values can overlap the other calls; inactive means mostly above about 0.92. Some of the results follow.

Assay: chemical genetic growth profiling, strain panel (AID 1159580);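 further: tested at 20 µM; growth read once vehicle control cultures reached saturation at 30 °C; 1 = growth at the plate median or of vehicle wells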
Conditions: S. cerevisiae deletion strains, growth OD

Measured: normalized growth

C=CC(C)(O)CC/C=C(\C)CCC=C(C)C (configuration not stated)
0.955 (inactive) and 0.825 (active): locus YHR030C, strain SLT2, stronger effect = lower value
inactive: locus YAL013W, strain DEP1, stronger effect = lower value 0.947 | locus YAL021C, strain ccr4, stronger effect = lower value 0.913 | locus YAL026C, strain drs2, stronger effect = lower value 0.958 | locus YAL030W, strain snc1, stronger effect = lower value 0.986 | locus YBL061C, strain skt5, stronger effect = lower value 0.951 | locus YBR009C, strain hhf1, stronger effect = lower value 0.923 | locus YBR021W, strain FUR4, stronger effect = lower value 0.863 | locus YBR023C, strain chs3, stronger effect = lower value 0.938 | locus YBR171W, strain sec66, stronger effect = lower value 0.965 | locus YBR229C, strain ROT2, stronger effect = lower value 0.999 | locus YBR231C, strain swc5, stronger effect = lower value 0.98 | locus YCL011C, strain gbp2, stronger effect = lower value 0.949 | locus YCL016C, strain dcc1, stronger effect = lower value 0.965 | locus YCL029C, strain bik1, stronger effect = lower value 0.993 | locus YCL061C, strain MRC1, stronger effect = lower value 0.969 | locus YCL069W, strain vba3, stronger effect = lower value 0.968 | locus YCR088W, strain abp1, stronger effect = lower value 0.975 | locus YDL005C, strain med2, stronger effect = lower value 0.956 | locus YDL035C, strain GPR1, stronger effect = lower value 0.956 | locus YDL040C, strain nat1, stronger effect = lower value 0.982 | locus YDL074C, strain BRE1, stronger effect = lower value 0.886 | locus YDL101C, strain DUN1, stronger effect = lower value 0.958 | locus YDL185W, strain tfp1, stronger effect = lower value 1.02 | locus YDL192W, strain arf1, stronger effect = lower value 0.952 | locus YDR001C, strain nth1, stronger effect = lower value 0.98 | locus YDR069C, strain doa4, stronger effect = lower value 0.946 | locus YDR101C, strain arx1, stronger effect = lower value 0.992 | locus YDR137W, strain rgp1, stronger effect = lower value 0.916 | locus YDR159W, strain sac3, stronger effect = lower value 0.862 | locus YDR162C, strain NBP2, stronger effect = lower value 0.92 | locus YDR297W, strain sur2, stronger effect = lower value 0.974 | locus YDR318W, strain mcm21, stronger effect = lower value 0.99 | locus YDR334W, strain swr1, stronger effect = lower value 0.944 | locus YDR335W, strain msn5, stronger effect = lower value 0.979 | locus YDR388W, stronger effect = lower value 0.985 | locus YDR502C, strain sam2, stronger effect = lower value 0.978 | locus YEL003W, strain gim4, stronger effect = lower value 0.983 | locus YEL037C, strain rad23, stronger effect = lower value 0.964 | locus YEL061C, strain CIN8 (second series), stronger effect = lower value 0.978 | locus YEL061C, strain CIN8, stronger effect = lower value 0.937 | locus YER015W, strain faa2, stronger effect = lower value 0.974 | locus YER016W, strain bim1, stronger effect = lower value 0.988 | locus YER110C, stronger effect = lower value 1.01 | locus YER111C, strain swi4, stronger effect = lower value 0.947 | locus YER167W, strain BCK2, stronger effect = lower value 0.944 | locus YFR010W, strain ubp6, stronger effect = lower value 0.903 | locus YGL078C, strain dbp3, stronger effect = lower value 0.988 | locus YGL086W, strain mad1, stronger effect = lower value 0.981 | locus YGL167C, strain pmr1, stronger effect = lower value 0.984 | locus YGL173C, strain kem1, stronger effect = lower value 0.965 | locus YGL227W, strain vid30, stronger effect = lower value 0.979 | locus YGL240W, strain doc1, stronger effect = lower value 0.964 | locus YGL248W, strain PDE1, stronger effect = lower value 0.931 | locus YGL253W, strain hxk2, stronger effect = lower value 0.984 | locus YGR135W, strain pre9, stronger effect = lower value 0.967 | locus YGR252W, strain gcn5, stronger effect = lower value 1.03 | locus YHR013C, strain ard1, stronger effect = lower value 0.964 | locus YHR027C, strain rpn1, stronger effect = lower value 0.978 | locus YHR079C, strain IRE1 (second series), stronger effect = lower value 0.999 | locus YHR094C, strain hxt1, stronger effect = lower value 1.02 | locus YHR129C, strain ARP1, stronger effect = lower value 0.939 | locus YHR200W, strain rpn10, stronger effect = lower value 0.991 | locus YIL066C, strain RNR3, stronger effect = lower value 0.934 | locus YIL073C, strain SPO22, stronger effect = lower value 0.88 | locus YIL125W, strain kgd1, stronger effect = lower value 1.02 | locus YIR030C, strain dcg1, stronger effect = lower value 1.01 | locus YJL092W, strain hpr5, stronger effect = lower value 0.965 | locus YJL095W, strain BCK1 (second series), stronger effect = lower value 0.99 | locus YJL095W, strain BCK1, stronger effect = lower value 0.869 and 0.946 | locus YJL115W, strain asf1, stronger effect = lower value 0.954 | locus YJL129C, strain trk1, stronger effect = lower value 0.923 | locus YJL134W, strain LCB3, stronger effect = lower value 0.997 | locus YJL154C, strain vps35, stronger effect = lower value 0.959 | locus YJL168C, strain set2, stronger effect = lower value 1.01 | locus YJL187C, strain SWE1 (second series), stronger effect = lower value 0.946 | locus YJL187C, strain SWE1, stronger effect = lower value 0.986 | locus YJR043C, strain POL32, stronger effect = lower value 0.978 | locus YJR066W, strain TOR1, stronger effect = lower value 0.911
active: locus YDR195W, strain ref2 0.662 | locus YDR392W, strain spt3, stronger effect = lower value 0.454 | locus YER155C, strain BEM2 (second series), stronger effect = lower value 0.777 | locus YER155C, strain BEM2, stronger effect = lower value 0.807 | locus YHR079C, strain IRE1, stronger effect = lower value 0.81 | locus YHR142W, strain chs7, stronger effect = lower value 0.75 | locus YJL164C, strain tpk1, stronger effect = lower value 0.915 | locus YJL166W, strain qcr8, stronger effect = lower value 0.902
